From PMC9911399, “Two distinct binding modes provide the RNA-binding protein RbFox with extraordinary sequence specificity”
Substitutions are numbered along the chain they refer to; changes in the protein carry UniProt numbers. In all, about 16,000 sequences were measured (“ka relative to ugcaugu”: median about 0.0091, highest 2% from about 0.032 on). This is one part of a sample in which the highest values are shown more often than they occur.

T1: RBFOX1 RRM (Homo sapiens, UniProt Q9NWB1 109-208)
T1 sequence: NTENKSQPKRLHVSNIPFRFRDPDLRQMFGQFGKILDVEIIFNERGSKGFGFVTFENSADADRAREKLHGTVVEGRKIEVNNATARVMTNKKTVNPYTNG

B1: AGAAAUU (DNA:RNA)
RNA: GGGAGACCGGAAUUCAGAUUGUCCAGAAAUUUUAAAUCCCGUCGUAGCCACCA
DNA 1: CAATCTGAATTCCGGTCTCCC
DNA 2: TGGTGGCTACGACGGGATT
B2: UCAAUAA (DNA:RNA)
RNA: B1 RNA with A25U, G26C, A29U, U30A, U31A
DNA 1: CAATCTGAATTCCGGTCTCCC
DNA 2: TGGTGGCTACGACGGGATT
B3: ACAGCAG (DNA:RNA)
RNA: B1 RNA with G26C, A28G, A29C, U30A, U31G
DNA 1: CAATCTGAATTCCGGTCTCCC
DNA 2: TGGTGGCTACGACGGGATT
B4: CUCGUGG (DNA:RNA)
RNA: GGGAGACCGGAAUUCAGAUUGUCCCUCGUGGUUAAAUCCCGUCGUAGCCACCA
DNA 1: CAATCTGAATTCCGGTCTCCC
DNA 2: TGGTGGCTACGACGGGATT
B5: GGGCGCU (DNA:RNA)
RNA: B1 RNA with A25G, A27G, A28C, A29G, U30C
DNA 1: CAATCTGAATTCCGGTCTCCC
DNA 2: TGGTGGCTACGACGGGATT
B6: GGGCUAG (DNA:RNA)
RNA: B4 RNA with C25G, U26G, C27G, G28C, G30A
DNA 1: CAATCTGAATTCCGGTCTCCC
DNA 2: TGGTGGCTACGACGGGATT
B7: CUGGGCU (DNA:RNA)
RNA: B4 RNA with C27G, U29G, G30C, G31U
DNA 1: CAATCTGAATTCCGGTCTCCC
DNA 2: TGGTGGCTACGACGGGATT
B8: GUCGGGC (DNA:RNA)
RNA: B4 RNA with C25G, U29G, G31C
DNA 1: CAATCTGAATTCCGGTCTCCC
DNA 2: TGGTGGCTACGACGGGATT
B9: UGGGCUU (DNA:RNA)
RNA: B1 RNA with A25U, A27G, A28G, A29C
DNA 1: CAATCTGAATTCCGGTCTCCC
DNA 2: TGGTGGCTACGACGGGATT
B10: GGGGCGC (DNA:RNA)
RNA: B4 RNA with C25G, U26G, C27G, U29C, G31C
DNA 1: CAATCTGAATTCCGGTCTCCC
DNA 2: TGGTGGCTACGACGGGATT
B11: CGGGCGC (DNA:RNA)
RNA: B4 RNA with U26G, C27G, U29C, G31C
DNA 1: CAATCTGAATTCCGGTCTCCC
DNA 2: TGGTGGCTACGACGGGATT
B12: GGGCUUG (DNA:RNA)
RNA: B1 RNA with A25G, A27G, A28C, A29U, U31G
DNA 1: CAATCTGAATTCCGGTCTCCC
DNA 2: TGGTGGCTACGACGGGATT
B13: GGGGGGC (DNA:RNA)
RNA: B4 RNA with C25G, U26G, C27G, U29G, G31C
DNA 1: CAATCTGAATTCCGGTCTCCC
DNA 2: TGGTGGCTACGACGGGATT
B14: UGGGGCU (DNA:RNA)
RNA: B1 RNA with A25U, A27G, A28G, A29G, U30C
DNA 1: CAATCTGAATTCCGGTCTCCC
DNA 2: TGGTGGCTACGACGGGATT
B15: GGCUAGU (DNA:RNA)
RNA: B1 RNA with A25G, A27C, A28U, U30G
DNA 1: CAATCTGAATTCCGGTCTCCC
DNA 2: TGGTGGCTACGACGGGATT
B16: CGGCUAG (DNA:RNA)
RNA: B4 RNA with U26G, C27G, G28C, G30A
DNA 1: CAATCTGAATTCCGGTCTCCC
DNA 2: TGGTGGCTACGACGGGATT
B17: UAGUGAU (DNA:RNA)
RNA: B1 RNA with A25U, G26A, A27G, A28U, A29G, U30A
DNA 1: CAATCTGAATTCCGGTCTCCC
DNA 2: TGGTGGCTACGACGGGATT
B18: CACUUCG (DNA:RNA)
RNA: B4 RNA with U26A, G28U, G30C
DNA 1: CAATCTGAATTCCGGTCTCCC
DNA 2: TGGTGGCTACGACGGGATT
B19: GUCUGUU (DNA:RNA)
RNA: B1 RNA with A25G, G26U, A27C, A28U, A29G
DNA 1: CAATCTGAATTCCGGTCTCCC
DNA 2: TGGTGGCTACGACGGGATT
B20: GGGUUAG (DNA:RNA)
RNA: B4 RNA with C25G, U26G, C27G, G28U, G30A
DNA 1: CAATCTGAATTCCGGTCTCCC
DNA 2: TGGTGGCTACGACGGGATT
B21: CUGAUGG (DNA:RNA)
RNA: B4 RNA with C27G, G28A
DNA 1: CAATCTGAATTCCGGTCTCCC
DNA 2: TGGTGGCTACGACGGGATT
B22: AGAACUG (DNA:RNA)
RNA: B1 RNA with A29C, U31G
DNA 1: CAATCTGAATTCCGGTCTCCC
DNA 2: TGGTGGCTACGACGGGATT
B23: GCAAAGC (DNA:RNA)
RNA: B1 RNA with A25G, G26C, U30G, U31C
DNA 1: CAATCTGAATTCCGGTCTCCC
DNA 2: TGGTGGCTACGACGGGATT
B24: UUGCGGA (DNA:RNA)
RNA: B4 RNA with C25U, C27G, G28C, U29G, G31A
DNA 1: CAATCTGAATTCCGGTCTCCC
DNA 2: TGGTGGCTACGACGGGATT
B25: CGGCUUU (DNA:RNA)
RNA: B1 RNA with A25C, A27G, A28C, A29U
DNA 1: CAATCTGAATTCCGGTCTCCC
DNA 2: TGGTGGCTACGACGGGATT
B26: GGGGGCU (DNA:RNA)
RNA: B1 RNA with A25G, A27G, A28G, A29G, U30C
DNA 1: CAATCTGAATTCCGGTCTCCC
DNA 2: TGGTGGCTACGACGGGATT
B27: GGGGCUU (DNA:RNA)
RNA: B1 RNA with A25G, A27G, A28G, A29C
DNA 1: CAATCTGAATTCCGGTCTCCC
DNA 2: TGGTGGCTACGACGGGATT
B28: CGGGCUU (DNA:RNA)
RNA: B1 RNA with A25C, A27G, A28G, A29C
DNA 1: CAATCTGAATTCCGGTCTCCC
DNA 2: TGGTGGCTACGACGGGATT
B29: CGGGGCU (DNA:RNA)
RNA: B1 RNA with A25C, A27G, A28G, A29G, U30C
DNA 1: CAATCTGAATTCCGGTCTCCC
DNA 2: TGGTGGCTACGACGGGATT
B30: CCGGGCU (DNA:RNA)
RNA: B4 RNA with U26C, C27G, U29G, G30C, G31U
DNA 1: CAATCTGAATTCCGGTCTCCC
DNA 2: TGGTGGCTACGACGGGATT
B31: GGCUUUU (DNA:RNA)
RNA: B1 RNA with A25G, A27C, A28U, A29U
DNA 1: CAATCTGAATTCCGGTCTCCC
DNA 2: TGGTGGCTACGACGGGATT
B32: GGGCUUU (DNA:RNA)
RNA: B1 RNA with A25G, A27G, A28C, A29U
DNA 1: CAATCTGAATTCCGGTCTCCC
DNA 2: TGGTGGCTACGACGGGATT
B33: GCGGGCU (DNA:RNA)
RNA: B1 RNA with A25G, G26C, A27G, A28G, A29G, U30C
DNA 1: CAATCTGAATTCCGGTCTCCC
DNA 2: TGGTGGCTACGACGGGATT

The binders below were run against T1, RBFOX1 RRM (assay: EMSA; HiTS-Eq, 1 nM pool, 10 min; buffer printed only for the single-RNA assays: 10 mM Tris pH 7.5, 150 mM NaCl, 3.4 mM EDTA, 0.001% NP-40, 30 C). Conditions: tags: His6 N-terminal (pET28a); label: 5' 32P.
Outline: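 Purified RbFox RRM (wild type or mutant) was equilibrated for 10 min in 50 µL with 1 nM of a 5′-radiolabelled pool of RNA with 7 randomized nucleotides, its flanks annealed to DNA oligonucleotides, across increasing protein concentrations. Free RNA was separated by 8% native PAGE, excised, reverse-transcribed, PCR-barcoded and sequenced on an Illumina HiSeq 2500. Relative association constants came from read-count changes of each variant against the control reaction, normalised to the cognate motif.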

Binder | binding signal
B1 | 0.00368 KA relative to UGCAUGU
B2 | 0.00079 KA relative to UGCAUGU
B3 | 0.00511 KA relative to UGCAUGU
B4 | 0.00654 KA relative to UGCAUGU
B5 | 0.0216 KA relative to UGCAUGU
B6 | 0.0339 KA relative to UGCAUGU
B7 | 0.0227 KA relative to UGCAUGU
B8 | 0.0126 KA relative to UGCAUGU
B9 | 0.0356 KA relative to UGCAUGU
B10 | 0.0421 KA relative to UGCAUGU
B11 | 0.0268 KA relative to UGCAUGU
B12 | 0.0531 KA relative to UGCAUGU
B13 | 0.0272 KA relative to UGCAUGU
B14 | 0.0267 KA relative to UGCAUGU
B15 | 0.0239 KA relative to UGCAUGU
B16 | 0.02 KA relative to UGCAUGU
B17 | 0.00564 KA relative to UGCAUGU

Binder | binding signal
B18 | 0.0103 KA relative to UGCAUGU
B19 | 0.0246 KA relative to UGCAUGU
B20 | 0.0153 KA relative to UGCAUGU
B21 | 0.0123 KA relative to UGCAUGU
B22 | 0.0109 KA relative to UGCAUGU
B23 | 0.0111 KA relative to UGCAUGU
B24 | 0.0101 KA relative to UGCAUGU
B25 | 0.0187 KA relative to UGCAUGU
B26 | 0.0377 KA relative to UGCAUGU
B27 | 0.033 KA relative to UGCAUGU
B28 | 0.0317 KA relative to UGCAUGU
B29 | 0.0294 KA relative to UGCAUGU
B30 | 0.00883 KA relative to UGCAUGU
B31 | 0.0115 KA relative to UGCAUGU
B32 | 0.0244 KA relative to UGCAUGU
B33 | 0.0197 KA relative to UGCAUGU
